Source: PubChem BioAssay
TIM10 inh: TIM10 yeast growth inhibition | S. cerevisiae TIM10 strain growth, BacTiter-Glo luminescence, 24 h | inhibition, % at 10 µM | hit rate 1.4% among 330,000 | AID 463195;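 active means inhibition of 40% or more at the single tested concentration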;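 further: wild-type TIM10 isogenic control strain grown at permissive 25 °C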
Mdm2 MdmX PPI: human Mdm2/MdmX binding inhibition; hit rate 3% among 330,000; AID 485346; inhibition, % at 8 µM; O15151+Q00987; SaOS-2 split-luciferase Mdm2/MdmX complementation, luminescence;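 active means inhibition of at least 50% at 8 µM in the primary screen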
tim23-1 inh: growth inhibitors of tim23-1 mutant yeast; AID 463212; inhibition, % at 20 µM; S. cerevisiae tim23-1 growth, BacTiter-Glo luminescence, 24 h; hit rate 1.3% among 330,000;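 active means growth inhibition of the mutant yeast at or above 50%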;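 further: temperature-sensitive mutant grown at 25 °C; plate controls were DMSO-treated mutant yeast for no effect and medium wells lacking yeast for full effect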
tim10-1 inh: tim10-1 yeast growth inhibition; S. cerevisiae tim10-1 ts strain growth, BacTiter-Glo, 24 h; inhibition, % at 20 µM; hit rate 2.2% among 330,000; AID 463190;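 active means inhibition of at least 40%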;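 further: mutant grown at 25 °C; 0% = DMSO wells with yeast and 100% = wells holding no yeast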
MPTP block: inhibitors of mitochondrial permeability transition pore | isolated mouse mitochondria, Ca2+ swelling absorbance, 30 min | hit rate 1.4% among 360,000 | inhibition, % at 10 µM | AID 602449;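 active means inhibition of 50% or more, scaled per plate between neutral and stimulator controls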;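 further: 0% = DMSO wells given calcium and 100% = 1 mM EGTA wells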
Mdm2-MdmX conf: human Mdm2/MdmX binding inhibition, confirmed; shares compounds with Mdm2 MdmX PPI; luminescent assay; inhibition, % at 8 µM; hit rate 55% among 10,000; AID 489028; in the data active means inhibition above about 40%
FLuc counter: counter-screen for Mdm2/MdmX inhibitors: full-length luciferase; hit rate 77% among 6,200; inhibition, % at 8 µM; SaOS-2 full-length luciferase counterscreen, luminescence; shares compounds with Mdm2 MdmX PPI;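 active means mean inhibition at 8 µM reaching about 37%, which flags the compound as non-specific, limit read from the data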;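 further: p53-null SaOS-2 cells with luciferase driven by a doxycycline-inducible promoter; compound on cells about two nights before reading with doxycycline added after day one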
Active calls of the source: *; nt = no result given. Compounds with a hit are over-represented: about 6.3% of the library has one in this group of screens.

SMILES	TIM10 inh	Mdm2 MdmX PPI	tim23-1 inh	tim10-1 inh	MPTP block	Mdm2-MdmX conf	FLuc counter
Cc1ccc(S(=O)(=O)N2C[C@@H]3[C@H]4CC[C@H](C4)[C@@H]3[C@@H](C)[C@@H]2c2ccn(Cc3ccccc3)c2)cc1	0	50*	31	24	-2	9	nt
CCOC(=O)C(c1ccccc1)C(Nc1ccccc1)c1ccccn1 (centres undefined)	26	-9	25	23	2	nt	nt
CCOC(=O)c1c(C)[nH]c(C(=O)CSc2nnc(-c3cccs3)n2Cc2ccccc2)c1C	20	65*	15	20	2	42*	40*
CN1CCC(N2CCN(C3CN(Cc4cn(Cc5cccc(C(F)(F)F)c5)nn4)S(=O)(=O)C3)CC2)CC1 (centres undefined)	nt	nt	nt	nt	0	nt	nt
Cc1cccc(-n2ncc3c(=O)[nH]c(SCC(=O)NCCC4=CCCCC4)nc32)c1	2	90*	-2	-15	0	5	nt
COc1ccc(CNc2oc(COc3ccccc3)nc2C#N)cc1	-1	17	12	29	3	nt	nt
O=C(N/N=C/c1cnc(N2CCCCC2)s1)c1ccc(C(F)(F)F)cc1	14	69*	18	23	0	58*	37*
COc1cc(OC)c(OC)cc1/C=C/C(=O)c1ccc(NS(=O)(=O)c2ccc(C)cc2)cc1	5	59*	18	22	3	28	nt
CCCc1cc(C(=O)N/N=C/c2ccc(CC)s2)c2ccccc2n1	14	63*	7	16	0	65*	40*
OC(c1ccc(F)c(F)c1)c1ncc(-c2cccc(C(F)(F)F)c2)[nH]1 (centres undefined)	nt	nt	nt	nt	9	nt	nt
CC(=O)N(/N=C1\Sc2ccccc2C1=O)c1ccc(C)cc1C	6	65*	41	23	1	76*	107*
COc1ccc(-c2cc(C(=O)Nc3c(C)nn(Cc4ccccc4)c3C)no2)cc1	-8	63*	9	10	0	20	nt
CN(C)C(=O)CCc1ccc2c3c([nH]c2c1)[C@]1(CCc2ccccc2)[C@@H](C(=O)N2CCCCC2)C[C@H](CC(=O)NCc2ccco2)C(=O)N1CC3	-10	98*	31	18	-2	74*	51*
COc1ccc(C2CC(c3ccc4ccccc4c3)=NN2C(=O)CNC2CCCCC2)cc1 (centres undefined)	14	62*	12	-15	8	28	nt
Cc1ccc(-c2nc(SCC(=O)Nc3cc(C)on3)c3c(=O)n(C)c(=O)n(C)c3n2)cc1	-19	77*	-13	-10	0	18	nt
CCN(CC(=O)Nc1ccc(OC)cc1)C(=O)C1CC(=O)N(Cc2ccccc2)C1 (centres undefined)	nt	nt	nt	nt	0	nt	nt
CCCn1c(SC(C)C(=O)NC2CCCC(C)C2C)n[nH]c1=O (centres undefined)	nt	nt	nt	nt	0	nt	nt
Fc1ccc(-c2nnc3ccc(N4CCCC4)nn23)cc1	16	5	24	36	-4	nt	nt
CC(=O)Nc1cc(-c2ccc(S(C)(=O)=O)cc2)cn2c(-c3ccc(F)c(Cl)c3)cnc12	nt	nt	nt	nt	0	nt	nt
CN1C(=O)[C@H]2[C@@H](c3ccc(C(F)(F)F)cc3)N[C@]3(CCCN(Cc4ccc(C(F)(F)F)cc4)C3=O)[C@H]2C1=O	nt	nt	nt	nt	-2	nt	nt
CCN(CC)CCOC(=O)c1ccc(N/C=C(/C#N)c2nc(-c3ccc(OC)c(OC)c3)cs2)cc1	-14	13	1	3	-5	nt	nt
COc1cc2cc(C(c3nnnn3C3CCCC3)N3CCCCC3)c(=O)[nH]c2cc1OC (centres undefined)	3	-6	11	16	-2	nt	nt
COc1cc(C(=O)NC2CCCCC2)ccc1OCc1ccc(Cl)cc1Cl	1	58*	-6	16	16	12	nt
CCCCCCCCN1C(=O)[C@H](CC(=O)NCc2ccc(C)o2)C[C@@]2(C(=O)OC)CCCCC=C12	nt	nt	nt	nt	-3	nt	nt
CCN1C(=O)c2cccc3c(S(=O)(=O)NCc4cccnc4)ccc1c23	-7	10	1	-2	-4	nt	nt
